From PubChem BioAssay
A selection: hits, their analogues and other compounds. The true share with any hit is near 2.6%.
Cruzain noTriton – cruzain (T. cruzi) inhibition without detergent | P25779 | purified cruzain, Z-FR-AMC fluorescence, no detergent | Potency, µM, for the others: max response, negative = inhibition, most hits filed as inhibitors | hit rate 2.3% among 200,000 | AID 1476;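 further: plate controls were enzyme without inhibitor for no effect and buffer without enzyme for full effect; nearly all actives have a fitted effect of over 40% in size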
Target sequence (P25779 123-467 limits assumed): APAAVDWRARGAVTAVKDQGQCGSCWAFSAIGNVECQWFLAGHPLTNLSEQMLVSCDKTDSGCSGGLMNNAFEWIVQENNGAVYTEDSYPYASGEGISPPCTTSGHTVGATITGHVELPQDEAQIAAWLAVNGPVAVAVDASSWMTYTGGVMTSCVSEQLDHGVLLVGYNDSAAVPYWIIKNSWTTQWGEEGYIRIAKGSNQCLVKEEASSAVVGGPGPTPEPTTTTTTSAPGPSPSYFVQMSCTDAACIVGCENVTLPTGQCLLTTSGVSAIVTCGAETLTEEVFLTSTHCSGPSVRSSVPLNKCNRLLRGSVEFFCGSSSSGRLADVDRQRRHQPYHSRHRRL
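Purified cruzain at 1.5 nM, pre-incubated 15 min with compound at room temperature in 100 mM sodium acetate pH 5.5, 5 mM DTT, 0.00005% Triton X-100. Reaction started with 2 uM Z-FR-AMC; AMC fluorescence increase over 60 s gives rate.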
Cruzain inh Det – blocks cruzain activity in presence of Triton detergent. P25779. purified cruzain, Z-FR-AMC fluorescence, 0.01% Triton. Potency, µM, inactives show max response, negative = inhibition, most hits filed as inhibitors. hit rate 0.43% among 200,000;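 further: plate controls were neutral wells for no effect and buffer without enzyme for full effect; nearly all actives have a fitted effect of over 40% in size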
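Purified cruzain (1.5 nM final) was preincubated with compounds for 15 min at room temperature in 100 mM sodium acetate pH 5.5, 5 mM DTT, 0.01% Triton X-100. Reaction started with 2 uM Z-FR-AMC; AMC fluorescence change over 60 s gave activity.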
The depositor's hits bear a star; ? = inconclusive. The call rests on the fitted dose curve; in most records, active means well fitted curve in the direction sought with a large enough effect; inconclusive means small, poorly fitted or top-dose-only effect, or another doubt; inactive means no such curve, though single readings can be large; an effect the other way counts as inactive or inconclusive. Potency means the concentration at half of the fitted maximal effect.

SMILES	Cruzain noTriton	Cruzain inh Det
O=C(NC1CCCCC1)C(c1ccc(F)cc1)N(C(=O)Cc1ccsc1)c1ccc(F)cc1 (stereo not drawn)	-1.9%	7.1%
O=C(Nc1cccc(Cl)c1)Nc1nnc(CSCCOc2ccc(Cl)cc2)s1	?	-3.8%
CCOC(=O)CSc1nc2cc(OCC)ccc2cc1C#N	-16.2%	-9.0%
CCOC(=O)c1c(C)oc2nc(C)nc(Nc3ccc(C)c(Cl)c3)c12	-0.9%	0.8%
CCn1cc(C(=O)NCCc2ccc(OC)c(OC)c2)c(=O)c2cc(S(=O)(=O)N3CCc4ccccc4C3)ccc21	?	-8.1%
CC1CCCCN1C(=O)CSc1n[nH]c(-c2ccccc2)n1 (stereo not drawn)	-5.0%	2.6%
O=c1cc(-c2ccc(O)c(O)c2)oc2cc(O)cc(O)c12	-19.0%	-13.3%
CSc1cccc(NC(=O)c2ccc3c(c2)c(C)c(C)n3Cc2ccc(F)cc2)c1	15.8µM*	3.2%
CC(C)NC(=O)c1ccc2c(c1)nc1n2CCCCC1	-0.4%	2.7%
Cc1ccc(C2C(C=Nc3c(C)n(C)n(-c4ccccc4)c3=O)=C(c3ccccc3)Oc3ccccc32)cc1 (stereo not drawn)	7.94µM*	-3.5%
COc1ccc(-c2noc(-c3ccc(N4CCC(C)CC4)c([N+](=O)[O-])c3)n2)cc1OC	20µM*	-6.9%
COc1ccc(C2CC(=O)c3c([nH]c(C(=O)OCc4ccccc4)c3C)C2)cc1OC (stereo not drawn)	5.0%	-2.4%
O=C(Nc1ccc(Cl)cc1)Nc1nnc(SCc2ccccc2)s1	7.94µM*	-0.7%
CCOc1ccc(OCC)c(NC(=O)CCS(=O)(=O)c2ccc(Br)s2)c1	5.6%	-7.0%
Cc1ccc(NC(=O)C2CC(=O)N/C(=N/N=C/c3ccco3)S2)cc1 (stereo not drawn)	?	-1.8%
COc1cc2c(=O)c(S(=O)(=O)c3ccc(C)cc3)cn(Cc3cccc(C)c3)c2cc1OC	?	-2.9%
O=C1/C(=C/c2ccc([N+](=O)[O-])cc2)C=C(c2ccccc2)N1c1ccccc1	12.6µM*	-2.0%
COc1ccc(OC)c(-c2cc(C(=O)NC(C)c3ccccc3)no2)c1 (stereo not drawn)	-4.2%	-13.3%
CCc1nnc(NC(=O)CSc2nc(-c3ccc(F)cc3)cc(-c3ccccc3)c2C#N)s1	7.94µM*	-0.3%
CCOC(=O)c1ccc(NC(=O)C(CC)Sc2nncn3c2cc2oc(C)cc23)cc1 (stereo not drawn)	?	-4.4%
CCNC(=O)CSc1ncnc2sccc12	-8.8%	-3.3%
CCCc1cc(=O)oc2c(CN3CCN(C)CC3)c(O)c(Cl)cc12	?	31.6µM*
Cc1cc(Nc2cccc(C(F)(F)F)c2)nc2ccc(NC(=O)c3ccc(N(C)C)cc3)cc12	?	-0.9%
Cc1cc(NC(=O)c2cc(-c3ccc(Cl)cc3)on2)n(-c2ccccc2)n1	7.7%	-2.8%
Cc1nn2c(NCCCN3CCOCC3)c3c(nc2c1-c1ccccc1)CCC3	-4.8%	-1.6%
SMILES	Cruzain noTriton	Cruzain inh Det
Cc1ccc(NC(=O)CSc2nc(=O)n(CCN3CCOCC3)c3c2CCC3)c(C)c1	-6.6%	-0.7%
CCOC(=O)CSc1nc(N)c(C#N)c(-c2ccc(OCC)cc2)c1C#N	0.2%	-2.5%
COc1ccc(-c2nc3ccc(C(=O)NCc4ccccc4)cc3nc2-c2ccc(OC)cc2)cc1	-16.8%	0.8%
CS(=O)(=O)N1CCN(c2ccccc2NC(=O)c2ccc(Cl)cc2)CC1	-6.7%	1.4%
CC1=CC(=O)CC(C)(C)[C@]1(O)/C=C\C(C)=C\C(=O)O	3.8%	6.2%
COc1ccccc1[C@@H]1C(c2ccccc2)=NN(c2ccc(Br)cc2)[C@H]1C(=O)N1CCOC1=O	17.8µM*	0.0%
CC(C)Sc1cc(N2CCOCC2)nc(-c2ccccc2)n1	-8.3%	-4.9%
CCC1(c2ccc(F)cc2)NC(=O)N(CC(=O)Nc2ccc(-c3nc4ccc(C)cc4s3)cc2)C1=O (stereo not drawn)	12.6µM*	-11.1%
CC(C)c1ccc(C2N3CC4([N+](=O)[O-])CN2CC([N+](=O)[O-])(C3)C4(C)C)cc1 (stereo not drawn)	10µM*	2.4%
COCC(=O)OCC(=O)Nc1cc(C)c(C)cc1[N+](=O)[O-]	4.0%	-2.1%
CCC(C)NC(=O)COC(=O)c1oc2ccccc2c1CSc1ccc(Cl)cc1 (stereo not drawn)	25.1µM*	-2.5%
CCn1c(=O)c(C(=O)NNS(=O)(=O)c2ccc(Cl)cc2)c(O)c2ccccc21	25.1µM*	-9.1%
Cc1ccc(Cl)cc1NC(=O)C1CCN(c2nc3ccccc3n3cccc23)CC1	?	-10.1%
O=C(CNC(=O)C1CCCCC1)Nc1ccccc1Cl	3.9%	-1.9%
O=C1NC(=O)c2cc(Nc3ccccc3)c(Nc3ccccc3)cc21	20µM*	-5.7%
CCOc1ccc(C2c3[nH]c4ccccc4c3CCN2C(=O)CCc2ccccc2)cc1 (stereo not drawn)	10.2%	1.8%
Cc1ccc(NC(=O)CCn2c(=O)oc3ccccc32)cc1	-3.5%	1.2%
O=C(CSc1nc(-c2ccc(F)cc2)nc2c1Cc1ccccc1O2)Nc1cccc(C(=O)O)c1	-2.4%	-4.4%
CCN(CC)S(=O)(=O)c1cccc(NC(=O)C2SC(=Nc3ccc(C)cc3C)C(C(=O)NC(C)COC)=C2N)c1 (stereo not drawn)	-11.2%	1.3%
